# Test results from the supplement of paper PMC5499739.
# In all, about 16,000 sequences were measured (“Z-score”: median about -0.37, highest 2% from about 3.2 on). The full list was thinned out, with the highest values kept by preference.
# System: RBM10 RRM1-ZnF (GST-tagged construct)
# Assay: RNAcompete 7-mer binding Z-score; higher = stronger binding preference
# Experimental: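 RNAcompete: 20 pmol GST-tagged RBM10 RNA-binding constructs were incubated with a designed RNA pool of about 241,000 sequences up to 41 nt (1.5 nmol) on glutathione beads for 30 min at 4 °C and washed. Bound RNAs were identified by microarray hybridisation. Each RNA 7-mer is scored by a one-sided Z-score of its enrichment, computed over probes that contain the 7-mer within longer pool sequences.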
row,Sequence,RNAcompete 7-mer binding Z-score
1,UUGGGGU,3.27
2,CCAGUCC,-0.789
3,CAGGGGA,2.99
4,UCCAACC,-0.805
5,AGGGUAU,3.69
6,GCUAUGC,-0.269
7,UGGGCUG,1.83
8,GAAGGUA,3.84
9,UAGGAGG,2.77
10,AAGCAUG,-0.035
11,GGGAACG,3.67
12,CGGUGAA,0.595
13,GAUGGAG,3.52
14,GGACGUA,0.833
15,AUGGGCU,1.6
16,CGACAAC,-0.542
17,AUUCAAA,-0.662
18,UGGGUGU,3.53
19,UUUGGGU,2.47
20,GUGGGCG,3
21,UGUCUCG,-0.649
22,GGGGCGU,2.64
23,AACCGCG,-0.353
24,AUUCCUA,-0.756

row,Sequence,RNAcompete 7-mer binding Z-score
1,GUGGCGG,3.26
2,UAUACUC,-0.769
3,AACGGAC,0.413
4,GUGGGGU,4.71
5,AUUGGGA,2.83
6,UGUAGGU,1.75
7,GGGUAUC,2.04
8,AGGGUUA,3.55
9,UUGCCGC,-0.662
10,UGAAGGC,1
11,AGGUAUG,2.16
12,UUGGUUG,0.917
13,UGGAUAU,1.17
14,AGAAGGU,3.26
15,AGGGGGG,2.76
16,UUGGGGA,2.82
17,UGGGUUG,3.04
18,CCGUGCC,-0.532
19,CCUCGGG,0.423
20,GGGGUUU,3.16
21,CUGCUAU,-0.691
22,CGGAGGG,2.91
23,AGGGGCU,1.35
24,CCAAUCU,-0.802

row,Sequence,RNAcompete 7-mer binding Z-score
1,GCGGGAG,2.86
2,GAGCGGG,3.61
3,UUCCCGC,-0.759
4,UGGGGAG,3.36
5,UCCGGCG,-0.275
6,AGGGCGG,2.1
7,AUGUGGU,1.52
8,CUGGCGG,0.508
9,GAAGGAG,4.72
10,AGGUAGG,3.53
11,GUGACGG,2.02
12,GGGGAUC,2.29
13,UAGGGAC,1.79
14,UAAACAA,-0.392
15,AUUGGGG,3.01
16,GAAGGAA,4.56
17,GGUUUUG,2.03
18,GGGGACG,2.55
19,AACUCUA,-0.854
20,AGGGGUC,1.98
21,AAUGCGC,-0.428
22,ACGAGGU,0.959
23,GGACUAU,0.000789
24,CAAUUAA,-0.633

row,Sequence,RNAcompete 7-mer binding Z-score
1,GAGAUGU,0.361
2,AAAGGAA,3.32
3,GCGUCAC,-0.0252
4,GAGCGGU,1.72
5,UAAAGGG,2.85
6,GCAAGGA,2.4
7,UUAACGU,-0.324
8,CACGUGG,0.566
9,GUAGACC,0.00729
10,AGUAGGC,0.975
11,ACGAGGC,0.319
12,GGGUAAA,3.98
13,AGGAAUG,2.25
14,GGGUUAC,2.16
15,GUUAUUC,-0.513
16,CUGGGAU,1.11
17,UGGGGAU,3.57
18,GGGUAGG,4.65
19,UGUGUCG,0.043
20,UGGCUAG,0.391
21,CUUGCCU,-0.824
22,GGGCGGA,2.86
23,CGUAUUU,-0.769
24,CUCAAAU,-0.698

row,Sequence,RNAcompete 7-mer binding Z-score
1,GGGAUGC,3.06
2,UGGGGGC,3.07
3,GAAGACG,1.09
4,UCAUCCG,-0.808
5,UUUCGUC,-0.811
6,GGUGGUU,2.61
7,AGAUAAA,0.0463
8,UCCGAUA,-0.746
9,UAUGCCC,-0.6
10,AAUGGAG,3.43
11,GGUAGAG,3.37
12,UUUUCUU,-0.772
13,GCUCAAG,-0.386
14,UCUCUUG,-0.714
15,ACAGCGA,-0.0674
16,CAUCUCA,-0.798
17,UGGGGCU,2.3
18,AGGGUAA,4.13
19,GGGGAUG,4.52
20,UCUGGGU,0.81
21,GUAGGUA,2.15
22,AUGGGUA,3.54
23,CAGCAAG,-0.0804
24,AGAAUGU,0.235

row,Sequence,RNAcompete 7-mer binding Z-score
1,UAGGUCC,-0.165
2,GGAAUGU,1.94
3,CUGUCGG,-0.305
4,GAGGCCG,0.0723
5,UCCGAUG,-0.464
6,UCAUCUG,-0.844
7,GGGAACA,2.67
8,AACGGUG,1.56
9,CAGUGGG,2.24
10,GAGCAUU,-0.353
11,UUGGGUU,2.66
12,GGGUAGU,3.11
13,GGCUUAA,-0.0122
14,GGUCGGU,1.24
15,UCACUUC,-0.824
16,AGGAGAU,1.41
17,UAGGGGU,3.9
18,GGAUGAG,3.4
19,UAUGGGG,3.4
20,UCUGGUA,-0.435
21,AUGGUGA,2.6
22,UGGUUGA,2.02
23,GCGACCC,-0.545
24,UGAAGGA,2.99

row,Sequence,RNAcompete 7-mer binding Z-score
1,GGUUUGG,3.62
2,UGACUCA,-0.48
3,CCAAGAC,-0.646
4,CUGCGCU,-0.633
5,UGCGGGU,2.92
6,GGGCGGG,3.66
7,GUAAGGG,3.85
8,CACCAAU,-0.639
9,GAGGCAC,0.628
10,CCUGAUC,-0.792
11,CUGGGAA,1.47
12,UGACUCG,-0.487
13,GCGAGGA,1.93
14,GGAAUGG,4.85
15,CGGUCUU,-0.607
16,GGGGUGA,4.16
17,ACGAGGG,3.35
18,GAGAGGG,2.7
19,UUAGAAU,-0.152
20,UGCGGGG,3.26
21,AUAGAGG,1.55
22,AAGACUC,-0.561
23,GCAGGGC,1.35
24,CUAGCGA,-0.347

row,Sequence,RNAcompete 7-mer binding Z-score
1,UUCACGG,-0.448
2,UCUUAUC,-0.86
3,UGGGUAA,2.97
4,CAGGAGA,1.93
5,AAGGGCU,1.62
6,CGUGAUC,-0.704
7,GGGGAAC,2.42
8,AGAAGUA,0.173
9,UGGAGGC,1.96
10,GUGGAAG,3.83
11,GAAGGAU,3.32
12,ACAGGGA,3
13,AUCUAAC,-0.681
14,UGGUUAG,2.24
15,AGUUAGU,-0.0642
16,GAGAUGG,3.54
17,GGUGAGG,4.5
